{"source": "PubChem BioAssay (Tox21)", "note": "Where “and” joins values, the source holds several entries; their conditions need not be identical. Equal values may be shown once. Inconclusive results are not listed. A structure can be active in one record and inactive in another. Calls of active or inactive are those of the source. Calls follow the shape of the dose curve; as a rule, active = well fitted curve in the direction sought with a large enough effect in the repeat runs; inconclusive = weak or mixed curves; inactive = no such curve, though single readings can be large; an effect the other way counts as inactive or inconclusive. Potency is read from the fitted curve at half-maximal effect."}
{"assay": "qHTS assay to identify small molecule that activate the aryl hydrocarbon receptor (AhR) signaling pathway - cell viability counter screen (AID 743086); also: nearly all actives have a fitted effect of over 45% in size", "details": "HepG2-AhR-luc viability, CellTiter-Fluor, 24 h; series mostly up to 70.3 µM", "procedure,_shortened": "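HepG2-AhR-luc (HG2L7.5c1) cells, 4000/well, treated 24 h at 37 C with compound; viability measured as CellTiter-Fluor fluorescence after 30 min in the same wells as the luciferase read.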"}
{"smiles": "O=[N+]([O-])O.O=[N+]([O-])O.[Cd]", "Potency": "1.93 µM (active)"}
{"smiles": "C[C@@H]1CC[C@@]2(OC1)O[C@H]1[C@@H](O)[C@H]3[C@@H]4CC[C@H]5C[C@@H](O[C@@H]6O[C@H](CO)[C@H](O[C@@H]7O[C@H](CO)[C@@H](O)[C@H](O[C@@H]8OC[C@@H](O)[C@H](O)[C@H]8O)[C@H]7O[C@@H]7O[C@H](CO)[C@@H](O)[C@H](O[C@@H]8O[C@H](CO)[C@@H](O)[C@H](O)[C@H]8O)[C@H]7O)[C@H](O)[C@H]6O)[C@H](O)C[C@]5(C)[C@H]4CC[C@]3(C)[C@H]1[C@@H]2C", "Potency": "20.5 µM (active)"}
{"smiles": "CCCCCCCCCCCCCCCC[N+](C)(C)C", "Potency": "inactive and 68.6 µM (active)"}
{"smiles": "CCOC(=O)C1(c2ccccc2)CCN(CCC(C#N)(c2ccccc2)c2ccccc2)CC1", "Potency": "inactive and 59.6 µM (active)"}
{"smiles": "C=CC(=O)OCC(COC(=O)C=C)(COC(=O)C=C)COC(=O)C=C", "Potency": "19.3 µM (active)"}
{"smiles": "CCCCCCCCCC[N+](C)(C)CCCCCCCCCC", "Potency": "inactive"}
{"smiles": "CC(C)[C@H](C(=O)O[C@H](C#N)c1cccc(Oc2ccccc2)c1)c1ccc(Cl)cc1", "Potency": "inactive"}
{"smiles": "CC[C@H](C)[C@H]1O[C@]2(C=C[C@@H]1C)C[C@@H]1C[C@@H](C/C=C(\\C)[C@@H](O[C@H]3C[C@H](OC)[C@@H](O[C@H]4C[C@H](OC)[C@@H](O)[C@H](C)O4)[C@H](C)O3)[C@@H](C)/C=C/C=C3\\CO[C@@H]4[C@H](O)C(C)=C[C@@H](C(=O)O1)[C@]34O)O2", "Potency": "inactive and 11.4 µM (active)"}
{"smiles": "CN(C)S(=O)(=O)N(SC(F)(Cl)Cl)c1ccccc1", "Potency": "61.1 µM (active)"}
{"smiles": "CC(=O)[O-].[Tl+]", "Potency": "inactive"}
{"smiles": "CCCOCC(=Nc1ccc(Cl)cc1C(F)(F)F)n1ccnc1", "Potency": "54.4 µM (active)"}
{"smiles": "CC1(C)CN=C(NN=C(/C=C/c2ccc(C(F)(F)F)cc2)/C=C/c2ccc(C(F)(F)F)cc2)NC1", "Potency": "27.3 µM (active)"}
{"smiles": "Oc1cc(Cl)c(Cl)c(Cl)c1", "Potency": "inactive"}
{"smiles": "Cc1cc(N=Nc2ccccc2C)ccc1N", "Potency": "5.45 µM (active) and 2.73 µM (active)"}
{"smiles": "CC(=O)[O-].CC(=O)[O-].[Hg+2]", "Potency": "7.7 µM (active)"}
{"smiles": "O=[N+]([O-])c1c2ccccc2cc2ccccc12", "Potency": "inactive"}
{"smiles": "CCCCCCCCCBr", "Potency": "inactive"}
{"smiles": "CC[C@H]1C[C@@H]2C[C@H]3c4[nH]c5ccc(OC)cc5c4CCN(C2)[C@@H]13", "Potency": "inactive"}
{"smiles": "[Cd+2].[Cl-].[Cl-]", "Potency": "2.19 µM (active) and 3.06 µM (active)"}
{"smiles": "c1ccc2cc3c(cc2c1)-c1cccc2cccc-3c12", "Potency": "inactive"}
{"smiles": "CC1(c2ccc(Oc3ccccc3)cc2)OC(=O)N(Nc2ccccc2)C1=O", "note": "(stereo unspecified)", "Potency": "inactive"}
{"smiles": "[CH3][Hg][Cl]", "Potency": "inactive"}
{"smiles": "O=C(CBr)c1ccc(O)cc1", "Potency": "inactive"}
{"smiles": "O=[N+]([O-])c1cc(C(F)(F)F)c(Cl)c([N+](=O)[O-])c1Cl", "Potency": "54.5 µM (active)"}
{"smiles": "O=C(O)c1cc[c]([Hg][Cl])cc1", "Potency": "inactive"}
{"smiles": "O=[N+]([O-])c1ccc2ccc3cccc4ccc1c2c34", "Potency": "inactive"}
{"smiles": "CCCCOCN(C(=O)CCl)c1c(CC)cccc1CC", "Potency": "inactive"}
{"smiles": "COC12CC[C@@]3(C[C@@H]1C(C)(O)C(C)(C)C)[C@H]1Cc4ccc(O)c5c4[C@@]3(CCN1CC1CC1)[C@H]2O5", "note": "(stereo partly specified)", "Potency": "60.7 µM (active)"}
{"smiles": "C[C@@H]1O[C@@H](O[C@@H]2C=C3CC[C@@H]4[C@H](CC[C@]5(C)[C@@H](c6ccc(=O)oc6)CC[C@]45O)[C@@]3(C)CC2)[C@H](O)[C@H](O)[C@H]1O", "Potency": "inactive"}
{"smiles": "COc1cc(C=O)cc2c1[C@H](COC(N)=O)[C@]1(OC(C)=O)ON2C[C@H]2[C@@H]1N2C(C)=O", "Potency": "0.306 µM (active)"}
{"smiles": "O=C1c2ccccc2C(=O)C1C(=O)C(c1ccccc1)c1ccc(Cl)cc1", "note": "(stereo unspecified)", "Potency": "inactive"}
{"smiles": "c1ccc(OCC2CO2)cc1", "note": "(stereo unspecified)", "Potency": "inactive"}
{"smiles": "CCCCCCCCCCCCCC[P+](CCCCCC)(CCCCCC)CCCCCC", "note": "(tested in a mixture with another compound)", "Potency": "27.3 µM (active)"}
{"smiles": "CN(C)C(=S)[S-].CN(C)C(=S)[S-].[Cu+2]", "Potency": "8.36 µM (active)"}
{"smiles": "O=C/C(Cl)=C(/Cl)C(=O)O", "Potency": "inactive"}
{"smiles": "CCCCCCCCCCCCCCC(Br)C(=O)O", "note": "(stereo unspecified)", "Potency": "inactive"}
{"smiles": "C[C@]12Cc3nonc3C[C@@H]1CC[C@@H]1[C@@H]2CC[C@@]2(C)[C@H]1CC[C@]2(C)O", "Potency": "inactive"}
{"smiles": "CCCN(CC)CC1COC2(CCC(C(C)(C)C)CC2)O1", "note": "(stereo unspecified)", "Potency": "inactive"}
{"assay": "qHTS assay to identify small molecule antagonists of the peroxisome proliferator-activated receptor gamma (PPARg) signaling pathway - cell viability counter screen (AID 743194); also: nearly all actives have a fitted effect of over 55% in size", "details": "PPARg-bla HEK293H viability, CellTiter-Glo luminescence, 17 h; Potency: co-treated with 50 nM rosiglitazone unless noted; series mostly up to 62.6 µM", "procedure,_shortened": "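Cytotoxicity counter screen in PPARg-bla HEK293H cells, same wells as reporter assay. Compounds plus 50 nM rosiglitazone (final) for 17 h at 37 C, then viability read by CellTiter-Glo luminescence.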"}
{"smiles": "O=[N+]([O-])O.O=[N+]([O-])O.[Cd]", "Potency": "0.155 µM (active)"}
{"smiles": "C[C@@H]1CC[C@@]2(OC1)O[C@H]1[C@@H](O)[C@H]3[C@@H]4CC[C@H]5C[C@@H](O[C@@H]6O[C@H](CO)[C@H](O[C@@H]7O[C@H](CO)[C@@H](O)[C@H](O[C@@H]8OC[C@@H](O)[C@H](O)[C@H]8O)[C@H]7O[C@@H]7O[C@H](CO)[C@@H](O)[C@H](O[C@@H]8O[C@H](CO)[C@@H](O)[C@H](O)[C@H]8O)[C@H]7O)[C@H](O)[C@H]6O)[C@H](O)C[C@]5(C)[C@H]4CC[C@]3(C)[C@H]1[C@@H]2C", "Potency": "23.2 µM (active)"}
{"smiles": "CCCCCCCCCCCCCCCC[N+](C)(C)C", "Potency": "18.8 µM (active) and 29.8 µM (active)"}
{"smiles": "CCOC(=O)C1(c2ccccc2)CCN(CCC(C#N)(c2ccccc2)c2ccccc2)CC1", "Potency": "inactive"}
{"smiles": "C=CC(=O)OCC(COC(=O)C=C)(COC(=O)C=C)COC(=O)C=C", "Potency": "6.92 µM (active)"}
{"smiles": "CCCCCCCCCC[N+](C)(C)CCCCCCCCCC", "Potency": "15.5 µM (active)"}
{"smiles": "CC(C)[C@H](C(=O)O[C@H](C#N)c1cccc(Oc2ccccc2)c1)c1ccc(Cl)cc1", "Potency": "inactive"}
{"smiles": "CC[C@H](C)[C@H]1O[C@]2(C=C[C@@H]1C)C[C@@H]1C[C@@H](C/C=C(\\C)[C@@H](O[C@H]3C[C@H](OC)[C@@H](O[C@H]4C[C@H](OC)[C@@H](O)[C@H](C)O4)[C@H](C)O3)[C@@H](C)/C=C/C=C3\\CO[C@@H]4[C@H](O)C(C)=C[C@@H](C(=O)O1)[C@]34O)O2", "Potency": "9.15 µM (active)"}
{"smiles": "CN(C)S(=O)(=O)N(SC(F)(Cl)Cl)c1ccccc1", "Potency": "3.89 µM (active)"}
{"smiles": "CC(=O)[O-].[Tl+]", "Potency": "inactive"}
{"smiles": "CCCOCC(=Nc1ccc(Cl)cc1C(F)(F)F)n1ccnc1", "Potency": "11 µM (active)"}
{"smiles": "CC1(C)CN=C(NN=C(/C=C/c2ccc(C(F)(F)F)cc2)/C=C/c2ccc(C(F)(F)F)cc2)NC1", "Potency": "9.77 µM (active)"}
{"smiles": "Oc1cc(Cl)c(Cl)c(Cl)c1", "Potency": "13.1 µM (active)"}
{"smiles": "CC(=O)[O-].CC(=O)[O-].[Hg+2]", "Potency": "0.977 µM (active)"}
{"smiles": "CCCCCCCCCBr", "Potency": "inactive"}
{"smiles": "CC[C@H]1C[C@@H]2C[C@H]3c4[nH]c5ccc(OC)cc5c4CCN(C2)[C@@H]13", "Potency": "inactive"}
{"smiles": "[Cd+2].[Cl-].[Cl-]", "Potency": "1.55 µM (active)"}
{"smiles": "c1ccc2cc3c(cc2c1)-c1cccc2cccc-3c12", "Potency": "inactive"}
{"smiles": "[CH3][Hg][Cl]", "Potency": "12.3 µM (active)"}
{"smiles": "O=C(CBr)c1ccc(O)cc1", "Potency": "inactive"}
{"smiles": "O=[N+]([O-])c1cc(C(F)(F)F)c(Cl)c([N+](=O)[O-])c1Cl", "Potency": "2.45 µM (active)"}
{"smiles": "O=C(O)c1cc[c]([Hg][Cl])cc1", "Potency": "38.9 µM (active)"}
{"smiles": "O=[N+]([O-])c1ccc2ccc3cccc4ccc1c2c34", "Potency": "inactive"}
{"smiles": "CCCCOCN(C(=O)CCl)c1c(CC)cccc1CC", "Potency": "inactive"}
{"smiles": "COC12CC[C@@]3(C[C@@H]1C(C)(O)C(C)(C)C)[C@H]1Cc4ccc(O)c5c4[C@@]3(CCN1CC1CC1)[C@H]2O5", "note": "(stereo partly specified)", "Potency": "inactive"}
{"smiles": "C[C@@H]1O[C@@H](O[C@@H]2C=C3CC[C@@H]4[C@H](CC[C@]5(C)[C@@H](c6ccc(=O)oc6)CC[C@]45O)[C@@]3(C)CC2)[C@H](O)[C@H](O)[C@H]1O", "Potency": "0.0119 µM (active)"}
{"smiles": "COc1cc(C=O)cc2c1[C@H](COC(N)=O)[C@]1(OC(C)=O)ON2C[C@H]2[C@@H]1N2C(C)=O", "Potency": "inactive"}
{"smiles": "CCCCCCCCCCCCCC[P+](CCCCCC)(CCCCCC)CCCCCC", "note": "(tested in a mixture with another compound)", "Potency": "0.49 µM (active)"}
{"smiles": "CN(C)C(=S)[S-].CN(C)C(=S)[S-].[Cu+2]", "Potency": "2.12 µM (active)"}
{"smiles": "O=C/C(Cl)=C(/Cl)C(=O)O", "Potency": "inactive"}
{"smiles": "CCCCCCCCCCCCCCC(Br)C(=O)O", "note": "(stereo unspecified)", "Potency": "43.6 µM (active)"}
{"smiles": "C[C@]12Cc3nonc3C[C@@H]1CC[C@@H]1[C@@H]2CC[C@@]2(C)[C@H]1CC[C@]2(C)O", "Potency": "inactive"}
{"smiles": "CCCN(CC)CC1COC2(CCC(C(C)(C)C)CC2)O1", "note": "(stereo unspecified)", "Potency": "inactive"}
